# Experimental data reported in the supplement of paper PMC10105736.
# A number with no mark means an inactive call.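 The calls were made as follows: active = MAPPIT score above the 99th percentile of random reference set scores in the same batch; inactive = at or below it.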
# B1: Lac (protein)
# chain: MWRPSISNCVWSTLLLAIFVQQTLAQRTPTISYITQEQIKDIGGTVEFDCSVQYAKEYNVLFLKTDSDPVFLSTGSTLVIKDSRFSLRYDPNSSTYKLQIKDIQETDAGTYTCQVVISTVHKVSAEVKLSVRRPPVISDNSTQSVVASEGSEVQMECYASGYPTPTITWRRENNAILPTDSATYVGNTLRIKSVKKEDRGTYYCVADNGVSKGDRRNINVEVEFAPVITVPRPRLGQALQYDMDLECHIEAYPPPAIVWTKDDIQLANNQHYSISHFATADEYTDSTLRVITVEKRQYGDYVCKATNRFGEAEARVNLFETIIPVCPPACGQAYIAGAEDVSATSFALVGILAALLFAR
# B2: Cpn (protein)
# chain: MEPGTIPSPVSAPVAAPVTPSAVAAPVQVVSPAAVAPAPAAPIAVTPVAPPPTLASVQPATVTIPAPAPIAAASVAPVASVAPPVVAAPTPPAASPVSTPPVAVAQIPVAVSAPVAPPVAATPTPVAPIPVAAPVIATPPVAASAPTPAAVTPVVSPVIATPPVVPANTTVPVAAPVAAVPAAVPVVAPVLAPAVAPAVAPVVAETPAPPPVAEIPVATIPECVAPLIPEVSVVATKPLAAAEPVVVAPPATETPVVAPAAASPHVSVAPAVETAVVAPVSASTEPPVAAATLTTAPETPALAPVVAESQVAANTVVATPPTPAPEPETIAPPVVAETPEVASVAVAETTPPVVPPVAAESIPAPVVATTPVPATLAVTDPDVTASAVPELPPVIAPSPVPSAVAETPVDLAPPVLPPVAAEPVPAVVAEETPETPAPASAPVTIAALDIPEVAPVIAAPSDAPAEAPSAAAPIVSTPPTTASVPETTAPPAAVPTEPIDVSVLSEAAIETPVAPPVEVTTEVAVADVAPPEAAADLIIEPVEPPAPIPDLLEQTTSVPAVEAAESTSSPIPETSLPPPNEAVASPEVAVAPITAPEPIPEPEPSLATPTEPIPVEAPVVIQEAVDAVEVPVTETSTSIPETTVEYPVAEKVLDPAITEAPVTTQEPDVANINDGAPATEITTPAVEIVTAAAEVSDTAIPLIDPPVPQEIAVAEIPETETKPAEVIVEQSTIPIEAPVPEVSKYAEPVISEAPAAEVPITAGDNPDNTSVGISEVVPTIAEKAVEEVPTSEIPEQSSSPSDSVPVAKITPLLRDLQTTDVSLLAIAATLDAIGEKLKDQKARNQQVMDRLCEIEKILGPPKSN
# B3: prod (protein)
# chain: MEKVEAVTVSNVDPYRRILNKVVSQLLLDKGAGQASNHSLETLTQMLQALIWEIGNSAHNYCELSGRTMPTVGDVSLALINMGISISNLDPYMRKETHVPIPLPPQQTQQRPLSLLQAGIKAPHPHYVPSYFPPMPDPHAYIRTPTHKQPVTEYEAIREKAACQKRDIEKALTKFLCKTTETNNLFPTEDNMFPLIACKPAFPPYAAALNPTDQVFDFEELEYHYLVANRTEDEPSKDDGEEGDSENEEMDGDKSKEEKPELDIKPNSNTNKAILENPNIDNPYLRAATLPKRSKNCPTPGTMPSRSLATTAPTIRTPSTLEITKTNL
# B4: bys (protein)
# chain: MGKPKKANVATIKNVNLEKQITEGRVAKNKNKDKVKLRAEESANIDARSSQKILAAAKLQQLELDEENFPSLVTVKKVNFSLNDGHVKEDEEVNETDLMADLDMDEDDVAAFERFQQPAQEGKRTLHLSKMIMQKIQEKEADIHTKISDEGSLKIEEIDPKVKEMYEGVRDVLKRYRSGKIPKAFKIIPKLRNWEQILFITEPHNWSAAAMFQGTRIFCSVLSQAMAQRFYNLVLLPRVRDDLCEYKKLNMHLYNALKRALFKPAAFMKGIILPLLEGGDCTLREAIIFGSVVARSSIPVLHSSACLLKICEMAYSGANSIFIRYFLDKRYALPYRVVDAAVFHFLRFENDKRELPVLWHQSLLTFAQRYKNDISSEQRDALLQLLKKKSHFKITPDVRRELQAASCRDVEMMETDNGLAGQPAKMYTDADVEYEG
# B5: B52 (protein)
# chain: MVGSRVYVGGLPYGVRERDLERFFKGYGRTRDILIKNGYGFVEFEDYRDADDAVYELNGKELLGERVVVEPARGTARGSNRDRYDDRYGGRRGGGGGRYNEKNKNSRSSSRYGPPLRTEYRLIVENLSSRVSWQDLKDYMRQAGEVTYADAHKQRRNEGVVEFASLSDMKTAIEKLDDTELNGRRIHLVEDRRGGRSGGGGGSGRGRSRSSSSRSRSRSRRRSRSRRSSHSRSKSRSRSKSRGGRSKSKSPVKSRSRSRSRSNKSRDVSKSKSKSHSRTRSRSPKRERDSRSRSRSVSKRESRSRSRSKSIHRDSRSRPPTVSFKSSFYKFTTMPFFCSDRSASAENKSRSRSRSRSASPKNGNASPDRNNESMDD
# B6: CG33108 (protein)
# chain: MSNISSVAPPPPPPPMIVTPSTPATTKERPVGDNITTDECTWACEYPEVQKGCYLSRVCQYTPPKHCQYYSVNSIVQVGPTCGLVALSMLLGGSPTADDLLKDAIDQEYTLNGELFSAQYLFELTRKHMPGPAACQLHVGPLDCKKVKELLKAGGCLLVPYDADVNHAPCVKNGHRAHWALIVGYLVDTQDRFYVLARHGKSRNLAVWPLDTLSQSNENLKEFAQPKGYPDDEFLLPPGGIGGSLGLNERCILVNGLPKQVIHVRWS
# Legend:
# Experiment in all cases: MAPPIT interaction score (arbitrary units); higher = stronger binary interaction signal, active = hit call of the paper
# Lac = conditions: pair source set: Lit-BM-16
# Kaz = conditions: MAPPIT configuration: N-N; pair source set: Curagen_low_conf
# Lmpt = conditions: MAPPIT configuration: N-N; pair source set: Curagen_low_conf
# Pen = conditions: MAPPIT configuration: N-N; pair source set: Finley_Y2H
# lwr = conditions: MAPPIT configuration: N-N; pair source set: screen_1
# LTV1 = conditions: MAPPIT configuration: N-N; pair source set: screen_1
# Lcp1 = conditions: MAPPIT configuration: N-N; pair source set: DPIM
# LRR = conditions: pair source set: RRS
# 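Also: HEK293T cells with Epo stimulation, STAT-responsive firefly luciferase reporter, fold induction versus unstimulated cells divided by the larger fold induction of two negative controls lacking either bait or prey.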
binder,measurement,setting,value
B1,MAPPIT interaction score,Lac; MAPPIT configuration: N-C,-0.593
same,MAPPIT interaction score,Lac; MAPPIT configuration: N-N,-0.017
B2,MAPPIT interaction score,Kaz,0.293
B3,MAPPIT interaction score,Lmpt,2.19
same,MAPPIT interaction score,Pen,0.326
same,MAPPIT interaction score,lwr,-0.147
B4,MAPPIT interaction score,LTV1,1.68
B5,MAPPIT interaction score,Lcp1,-0.142
B6,MAPPIT interaction score,LRR; MAPPIT configuration: N-C,1.24
same,MAPPIT interaction score,LRR; MAPPIT configuration: N-N,-0.128
